Hits are enriched below; roughly 3.1% of the tested compounds scored in any of these assays.
KKLEB tox = cytotoxicity in KKLEB CF airway cells, primary screen, cytotoxicity control for CF NF-kB inhibitor project, cell-based, uHTS, fluorescence assay plates; KKLEB CF airway cells viability, ATPlite luminescence, overnight; active compounds read low; cells stimulated with P. aeruginosa culture filtrate; activity change (cytotoxicity), % at 5 µM; actives 0.36% (n = 360,000); AID 602141, 2011;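 active = corrected activity change at or below -50% at 5 µM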
MITF TRPM1 inh = inhibitors of MITF-dependent TRPM1 promoter reporter, primary screen, cell-based, SK-MEL-5, single point, luciferase; SK-MEL-5 TRPM1 promoter luciferase, 24 h; inhibition, % at 12.5 µM; actives 0.83% (n = 330,000); AID 488899, 2010;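 active = mean inhibition across replicates of 60% or more, whatever share of single replicates reaches that level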
Peg3 prom inh = Peg3 promoter-driven luciferase inhibitors, primary screen, cell-based, HeLa, luciferase luminescence | HeLa PEG-Prom luciferase reporter, overnight | inhibition, % at 20 µM | actives 1.7% (n = 360,000);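 active = inhibition of at least 50% at 20 µM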
CF NFkB block = inhibitors of PAF-induced NF-kB signaling, primary screen, cell-based, GFP fluorescence, uHTS; AID 588850, 2011; KKLEB NF-kB-GFP reporter, GFP fluorescence overnight; actives 0.86% (n = 360,000); inhibition, % at 5 µM;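 active = at least 50% inhibition at 5 µM, scaled per plate between neutral and stimulator controls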;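 also: PAF is a Pseudomonas aeruginosa culture filtrate used as stimulus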
HIF-2a inh = HIF-2a reporter inhibitors, primary screen, luminescence, 786-0 RCC cells; 786-0 RCC cells HIF-2a reporter, luciferase luminescence, overnight; inhibition, % at 18.8 µM; actives 0.72% (n = 360,000); AID 624352, 2012;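 active = inhibition of the luminescence signal of 40% or more relative to plate controls, in a single-dose primary screen at 18.75 µM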
ABHD5 PLIN5 PPI = ABHD5-PLIN5 interaction inhibitors, primary screen, cell lysate, split luciferase complementation, luminescence. Perilipin-5 (Homo sapiens) + 1-acylglycerol-3-phosphate O-acyltransferase ABHD5 (Homo …. Split G. princeps luciferase complementation, 4 h. inhibition, % at 4 µM. actives 0.78% (n = 360,000). AID 602281, 2012;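 active = inhibition above the mean inhibition across every tested compound plus 3 SD, cut at about 22% in these data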
Of the large screens only hits and unclear results are named; the others gave an inactive call; ! = a repeat was not active.

c1ccc(-c2cn3c4c(sc3n2)CCCC4)cc1	KKLEB tox -58.1, Peg3 prom inh 52.7!
c1ccc(-c2ccc(-c3nc(-c4ccccn4)no3)cc2)cc1	KKLEB tox -77.5, Peg3 prom inh 96.8, HIF-2a inh 83.2 (no result: MITF TRPM1 inh)
CCc1ccc2c(c1)C1(NN=C(c3cccc4ccccc34)S1)C(=O)N2 (centres undefined)	Peg3 prom inh 51
COC(=O)C1=C(C)N(Cc2ccccc2)C(=NCc2ccco2)N[C@H]1c1cccc(F)c1	none
Cc1ccc(S(=O)(=O)CCC(=O)OCC(=O)Nc2cc(F)ccc2C)cc1	none
CCOC(=O)c1ccc(N2C(=O)C=CC2=O)cc1	Peg3 prom inh 103, HIF-2a inh 95
CN1CCC(C)(C(=O)Nc2cccc(Oc3ccccc3)c2)C1 (centres undefined)	none (no result: MITF TRPM1 inh)
CN(CC(=O)NC1CCCCCC1)S(=O)(=O)c1ccc(F)cc1	none
Oc1ccc(N=Nc2ccc3c(c2)OCCO3)c2ncccc12	MITF TRPM1 inh 73
COc1ccc(NC(=O)C(c2ccccc2F)n2c(=O)c(-c3ccco3)nc3ccccc32)cc1 (centres undefined)	none (no result: KKLEB tox, MITF TRPM1 inh, Peg3 prom inh, CF NFkB block)
O=C(/C=C/c1ccco1)NC(=S)Nc1nc(-c2ccc3ccccc3c2)cs1	KKLEB tox -64
COC(=O)C1=C(C)N(Cc2ccccc2)C(=NCc2ccc(OC)cc2)N[C@H]1c1cccc(F)c1	MITF TRPM1 inh inconclusive, Peg3 prom inh 102
O=C(C[C@H]1C/C=C\CC[C@H](Cc2ccc(F)cc2)C(=O)O[C@@H](c2ccccc2)CNC1=O)N[C@@H](CO)Cc1ccccc1	Peg3 prom inh 66
Cc1cc(=O)oc2c(N)nccc12	ABHD5 PLIN5 PPI 22.1 (no result: MITF TRPM1 inh)
CC(=O)Nc1cccc(C(=O)/C=C/c2ccc[nH]2)c1	none
CCOC(=O)C1(CC2CC2)CCN(C(=O)c2cccnc2C)CC1	none
CC(C)NC(=O)C1(C)CCN1C(=O)c1ccccc1 (centres undefined)	none (no result: MITF TRPM1 inh)
COc1ccc(C(CCN2CCCC2)c2c(OC)cc(OC)c3c(-c4ccccc4)cc(=O)oc23)cc1 (centres undefined)	MITF TRPM1 inh 67
O=C1C=C(Nc2ccccc2C(=O)O)c2ccccc2C1=O	none
CCCCCCc1cc2cc(-c3nnc(-c4ccccc4O)o3)c(=O)oc2cc1O	KKLEB tox -66
N#Cc1ccc(Oc2cccc3cccnc23)c([N+](=O)[O-])c1	none
Cc1cc(C)c(NC(=O)CNC(=O)c2ccc3ncsc3c2)c(C)c1	none
C=C[C@H](CC(C)C)N(Cc1ccccc1)S(=O)(=O)N(Cc1ccccc1)[C@@H](C=C)CC(C)C	none
COc1ccc(C(CNc2ccc(C(F)(F)F)cn2)N(C)C)cc1OC (centres undefined)	none
CCOc1ccc(C(C)=O)cc1CSC(=N)N	none
CCOC(=O)c1cccc(NC(=O)c2ccc(NC(=O)C3CCCO3)cc2)c1 (centres undefined)	none
Cc1cccc(OCCCN2CCCCCC2)c1	none
COc1ccc2c(Cl)c(C(=O)N/N=C/c3ccc4c(c3)OCO4)sc2c1	Peg3 prom inh 51.2
CNS(=O)(=O)c1c(C)cc(C)c(N(C)S(=O)(=O)c2ccccc2)c1C	none
CN1C(=O)C(Cl)(Cl)C(=O)c2ccccc21	CF NFkB block 53.4, ABHD5 PLIN5 PPI 88.1
O=C1C=C(Nc2ccccc2)c2ccccc2C1=O	MITF TRPM1 inh 102, CF NFkB block 72
COc1ccccc1CNc1nc(NCc2cccc(OC)c2OC)c2sccc2n1	Peg3 prom inh 54 (no result: MITF TRPM1 inh)
O=C(Cc1csc(Nc2nc(=S)[nH]c3ccccc23)n1)N1CCN(c2cccc(C(F)(F)F)c2)CC1	Peg3 prom inh 80
C/C(=N\Nc1ncc(Cl)cc1Cl)c1ccccn1	KKLEB tox -58.7, MITF TRPM1 inh 95.2, Peg3 prom inh 71.0
CCc1ccc(NC2=CC(=O)C(=O)c3ccccc32)cc1	KKLEB tox -91, MITF TRPM1 inh 104, CF NFkB block 96
COc1cc2ccnc(C=O)c2cc1OC	CF NFkB block 86 (no result: MITF TRPM1 inh)
CCCCCN(C(=O)CCC(=O)OC(C)C(=O)Nc1cccc(C#N)c1)c1c(N)n(CCCC)c(=O)[nH]c1=O (centres undefined)	none
COc1cccc(C2Nc3ccc4ccccc4c3C3=C2C(=O)CCC3)c1O (centres undefined)	MITF TRPM1 inh 64.4
O=C(Cn1nnc(-c2ccccc2)n1)N/N=C/c1cc([N+](=O)[O-])c(Cl)cc1Cl	Peg3 prom inh 50
COc1cc(C2/C(=C(\O)c3ccc4c(c3)OCCO4)C(=O)C(=O)N2Cc2ccco2)ccc1O (centres undefined)	none
CCCCN1C=CC(=C2C(=O)c3ccccc3C2=O)C=C1	KKLEB tox -72.4, MITF TRPM1 inh 95.5, Peg3 prom inh 109.8, HIF-2a inh 89.5
O=[N+]([O-])c1ccccc1CCc1cnc(Cl)s1	none
CN1CCN(CCCNC(=O)CCN2C(=O)COc3ccccc32)CC1	none
Cn1c(=O)c(C(=O)NNC(=O)c2ccc(Br)cc2)c(O)c2ccccc21	Peg3 prom inh 54
Cc1cc(=O)oc2c(O)c(O)ccc12	none
COc1ccc(C(=O)N=C2CCC(C#N)=C3c4cc(OC)c(OC)cc4CCN23)cc1	Peg3 prom inh 51
N#CC(c1ccc(Cl)cc1)c1ccc2c(C(F)(F)F)cc(C(F)(F)F)nc2n1 (centres undefined)	KKLEB tox -74, MITF TRPM1 inh 79, Peg3 prom inh 52, CF NFkB block 67
CCc1nnc(NC(=O)CN2CCN(c3ccccc3F)CC2)s1	none
O=C(NC1CCCCC1)C1c2ccccc2OCC(=O)N1CCc1ccccc1 (centres undefined)	none (no result: KKLEB tox, MITF TRPM1 inh, Peg3 prom inh, CF NFkB block)
C/C(=N\NC(=O)c1cc(C)[nH]n1)c1cccs1	none

Bioassay records (PubChem BioAssay)
